14-3-3 Bad PPI: disrupts binding of bovine 14-3-3 zeta to phospho-Bad peptide | 220,000 tested, 0.71% active | TR-FRET 14-3-3zeta/Dy647-pBad peptide displacement, 1 h | inhibition, % at 21.7 µM | P63103;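 active means inhibition above about 70%, limit read from the data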
Target sequence (P63103 whole entry, looked up): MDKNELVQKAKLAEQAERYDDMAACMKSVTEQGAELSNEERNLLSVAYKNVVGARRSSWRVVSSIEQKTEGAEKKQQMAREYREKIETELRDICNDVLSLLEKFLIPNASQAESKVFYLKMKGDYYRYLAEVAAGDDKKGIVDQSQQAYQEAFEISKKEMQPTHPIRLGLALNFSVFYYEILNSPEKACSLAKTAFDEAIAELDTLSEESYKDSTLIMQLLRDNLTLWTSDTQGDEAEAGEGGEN
Mcl1 Bid PPI: disrupts binding of human Mcl-1 to Bid peptide; TR-FRET Mcl-1/Bid-Dy647 peptide binding, 1536-well; inhibition, % at 21.7 µM; Q07820; 220,000 tested, 0.97% active; AID 1021;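 active means compounds that cut the binding signal by more than half at the single screening dose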;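 further: His-tagged Mcl-1 with europium anti-His antibody binding Bid BH3 peptide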
Target sequence (Q07820 whole entry, looked up): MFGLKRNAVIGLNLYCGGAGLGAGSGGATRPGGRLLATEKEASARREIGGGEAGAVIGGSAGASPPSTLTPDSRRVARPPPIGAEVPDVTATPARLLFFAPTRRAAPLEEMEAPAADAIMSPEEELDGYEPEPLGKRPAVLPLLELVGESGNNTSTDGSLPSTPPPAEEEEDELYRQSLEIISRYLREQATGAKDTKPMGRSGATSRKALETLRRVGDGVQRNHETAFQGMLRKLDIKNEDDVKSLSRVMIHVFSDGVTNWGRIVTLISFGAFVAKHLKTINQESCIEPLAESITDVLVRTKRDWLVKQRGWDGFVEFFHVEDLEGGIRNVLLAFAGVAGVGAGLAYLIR
Hck Nef HTS: inhibitors of human Hck kinase activated by Nef; 220,000 tested, 0.68% active; Recombinant Hck-YEEI plus Nef, Z-Lyte FRET kinase assay; inhibition, % at 20 µM; AID 463187;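 active means Hck-Nef kinase inhibition above about 50%, limit read from the data; inactive means inhibition below that limit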
Pf gametocyte: kills late stage P. falciparum gametocytes; 150,000 tested, 0.065% active; AID 743093; inhibition, % at 10.9 µM; P. falciparum stage V gametocytes, ATP luminescence, 24 h;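 active means inhibition above the mean plus 3 SD of compounds within the control limits, set per campaign, cut at about 38% in these data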
Mcl1-Noxa inh: disrupts binding of human Mcl-1 to Noxa peptide; Q07820; TR-FRET Mcl-1/Noxa peptide binding, 2 h; inhibition, % at 21.7 µM; 220,000 tested, 1.5% active; AID 1022;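 active means compounds that cut the protein-peptide binding signal by more than 50% relative to plate controls in a single-dose test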;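 further: His-tagged Mcl-1 with rhodamine Noxa BH3 peptide and terbium anti-His antibody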
Bim-Mcl-1: disrupts Bim peptide binding to human Mcl-1; Bead-based flow cytometry, Bim peptide-Mcl-1 binding; Q07820; 190,000 tested, 0.1% active; inhibition, % at 10 µM; AID 1009; in the data active means inhibition above about 40%
Hck Nef conf: confirmation of Hck-Nef kinase inhibitors | calls only at 10 µM | AID 463188 | 1,300 tested, 28% active | shares compounds with Hck Nef HTS | Recombinant Hck-YEEI:Nef, Z-Lyte FRET kinase assay;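 active means average inhibition of at least 50%, with Z-scores no higher than 3 in both the phospho-tyrosine peptide and fluorescence counterscreens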
Large screens that a line does not name were inactive (follow-up assays come after a bar, where shown). Compounds with a hit are over-represented: about 2.9% of the library has one in this group of screens.

Cc1ccc2occ(/C=N/NC(=O)[C@@H](N)Cc3ccccc3)c(=O)c2c1	Hck Nef HTS 79.7 (no result: Bim-Mcl-1) | Hck Nef conf active
O=C(CCc1ccc(O)cc1)N/N=C/c1coc2ccccc2c1=O	Hck Nef HTS 66.7 (no result: Bim-Mcl-1) | Hck Nef conf active
CN(C)S(=O)(=O)c1cccc(NC(=S)N/N=C/c2ccc(O)c(O)c2O)c1	Hck Nef HTS 91.5, Mcl1-Noxa inh 107.7 (no result: Bim-Mcl-1) | Hck Nef conf active
CCCCCCCN(c1ccccc1)C1C[C@H]2CCCC(=O)N3CC[C@@H](C1)[C@@H]23 (some centres undefined)	none (no result: 14-3-3 Bad PPI, Mcl1 Bid PPI, Hck Nef HTS, Mcl1-Noxa inh, Bim-Mcl-1)
COc1ccc(NC(=O)CSc2nc3ccc(OC)cc3[nH]2)cc1	none (no result: Bim-Mcl-1)
Cc1ccc(-c2nnc(-c3ccc(NC(=O)c4ccco4)cc3)o2)cc1	Hck Nef HTS 108.0 (no result: Pf gametocyte) | Hck Nef conf inactive
Cc1ccc2nc3c(cc(C(=O)NCCCn4ccnc4)n3C)c(=O)n2c1	none
CC1CCC2(CC1)NC(=O)N(CC(=O)Nc1sc3c(c1C(N)=O)CCC3)C2=O (centres undefined)	Hck Nef HTS 63.8, Mcl1-Noxa inh 64.4 | Hck Nef conf active
CCOC(=O)c1cc2c(=O)n3cccc(C)c3nc2n(CC2CCCO2)c1=NC(C)=O (centres undefined)	Hck Nef HTS 74.5 (no result: 14-3-3 Bad PPI, Mcl1 Bid PPI, Pf gametocyte, Mcl1-Noxa inh, Bim-Mcl-1) | Hck Nef conf inactive
O=C(O)c1ccc(N/N=C/c2ccc(-c3cc(Cl)ccc3Cl)o2)cc1	Mcl1 Bid PPI 61.7, Mcl1-Noxa inh 110.6 (no result: Bim-Mcl-1)
COc1cc(/C=C/C(=O)OCC(=O)Nc2ccc(C)cc2[N+](=O)[O-])ccc1O	Hck Nef HTS 59.9, Mcl1-Noxa inh 54.9 | Hck Nef conf inactive
O=C1CN(C(=O)COC(=O)/C=C/c2ccco2)c2ccccc2N1	Hck Nef HTS 53.1 | Hck Nef conf inactive
O=C(CSc1ncnc2c1cnn2-c1ccccc1)Nc1ccccc1	none
NC(=S)N/N=C/c1coc2ccc(Cl)cc2c1=O	Hck Nef HTS 66.0 (no result: Pf gametocyte) | Hck Nef conf active
CCC1(C)Cc2c(sc3nn[nH]c(=O)c23)CO1 (centres undefined)	none (no result: Pf gametocyte)
Brc1ccc(C2C3=C(Nc4ncnn42)c2ccccc2OC3c2ccncc2)cc1 (centres undefined)	Hck Nef HTS 72.7 | Hck Nef conf active
Cc1ccccc1C(=O)Nc1nc2c(C)csc2c(=O)s1	Hck Nef HTS 78.3 (no result: Bim-Mcl-1) | Hck Nef conf inactive
Cc1cc(N2CCN(c3ccccn3)CC2)n2cc(-c3ccccc3)nc2n1	none
Nc1cc2ccncc2c2ccccc12	Hck Nef HTS 52.4 (no result: Pf gametocyte, Bim-Mcl-1) | Hck Nef conf inactive
CN1CCN(C(c2ccccn2)c2cc(Cl)c3cccnc3c2O)CC1 (centres undefined)	none
CCN1CCCc2cc(CN(CCN3CCOCC3)C(=S)Nc3ccccc3C)ccc21	Hck Nef HTS 56.9, Mcl1-Noxa inh 71.9 | Hck Nef conf inactive
C/C(=N\NC(=O)c1ccccc1O)C1C(=O)c2ccccc2C1=O	Mcl1-Noxa inh 66
CC1CCCC(NC2CCCCNC2=O)C1 (centres undefined)	Mcl1 Bid PPI 83.1
CCOC(=O)N1CCC(N2CCN(S(=O)(=O)CC)CC2)CC1	14-3-3 Bad PPI 71.8 (no result: Pf gametocyte)
CC1=NNC(=O)/C1=C\c1cn(-c2ccccc2)nc1-c1cccs1	Hck Nef HTS 99.2 | Hck Nef conf active
Cc1ccc2nc(-c3ccc(S(=O)(=O)N4CCCCC4)cc3)cn2c1	none
Cc1ccc2[nH]c3c(c2c1)CN(C)CC3	14-3-3 Bad PPI 75 (no result: Pf gametocyte)
Cc1ccc(-c2nn(-c3ccccc3)cc2C(=O)N2CCOCC2)cc1C	none
O=C(N/N=C/c1ccc(Cl)c([N+](=O)[O-])c1)c1cc(-c2ccc3c4c(cccc24)CC3)n[nH]1	Hck Nef HTS 61.6, Mcl1-Noxa inh 64.2 (no result: Bim-Mcl-1) | Hck Nef conf inactive
CC(=O)/C(=C(/O)c1ccccc1)c1nc2ccccc2[nH]1	Hck Nef HTS 124.4 | Hck Nef conf active
COc1ccc(OC)c(/C=N/NC(=O)CNC(=O)c2ccc(S(=O)(=O)N3CCCC3)cc2)c1	none
C/C(=N\NC(=O)c1c(Cl)c(C)nn1C)c1cccc(NC(=O)COc2ccccc2)c1	Mcl1 Bid PPI 60 (no result: Pf gametocyte)
CCOc1cc(/C=N/N=C2/NC(=O)C(CC(=O)O)S2)ccc1OCc1ccc(Cl)cc1Cl (centres undefined)	Hck Nef HTS 53.7, Mcl1-Noxa inh 55.4 (no result: Pf gametocyte) | Hck Nef conf inactive
CC1=NNC(=O)/C1=C\c1cn(-c2ccccc2)nc1-c1ccc(F)cc1	Hck Nef HTS 85.7 (no result: Pf gametocyte) | Hck Nef conf active
COc1cc(CNCCCN2CCOCC2)cc(Br)c1OCC(=O)N1CCCCC1	none (no result: Pf gametocyte)
O=C(/C=C\c1ccco1)c1ccc(NC(=O)c2ccco2)cc1	Mcl1-Noxa inh 75.7 (no result: Pf gametocyte)
CC(C)NS(=O)(=O)c1ccc(OCC(N)=O)c(Cl)c1	none
CSc1nc(=S)c2[nH]c(=S)[nH]c2[nH]1	Mcl1-Noxa inh 51 (no result: Pf gametocyte, Bim-Mcl-1)
N#CC(c1ccc(Cl)cc1)c1ccc2c(C(F)(F)F)cc(C(F)(F)F)nc2n1 (centres undefined)	none (no result: Pf gametocyte)
COc1ccc(NC(=O)CSc2ccc3c4c(cccc24)C(=O)c2ccccc2-3)cc1	none
CCCSc1nc2c(cnn2-c2ccccc2)c(=O)n1N	Hck Nef HTS 76.4 (no result: Bim-Mcl-1) | Hck Nef conf active
COc1ccc2nc(NC(=O)CSc3nnc(N)s3)sc2c1	Mcl1-Noxa inh 53.7
Cc1nnc(SCc2ccc(C(=O)Nc3cc(Cl)ccc3C)cc2)s1	none (no result: Pf gametocyte)
Cc1cccc(N(C(=O)Cn2nnc(-c3ccc(F)cc3)n2)C(C(=O)NC(C)(C)C)c2ccncc2)c1 (centres undefined)	none (no result: Pf gametocyte)
O=C(CS(=O)CC(=O)N(c1ccccc1)C(C(=O)NC1CCCCC1)c1ccco1)Nc1ccc(F)cc1 (centres undefined)	none (no result: Pf gametocyte)
COCC(C)OC(=O)/C(C#N)=C\c1coc2ccc(C)cc2c1=O (centres undefined)	Hck Nef HTS 97.9 | Hck Nef conf active
O=C(N/N=C/c1coc2ccccc2c1=O)c1cc(O)cc(O)c1	Hck Nef HTS 62.7 | Hck Nef conf active
O=C(CCC(=O)OCC(=O)c1ccccc1)NC1CCCCC1	none (no result: Pf gametocyte)
CCN(CC)c1ccc(NC(=O)c2cncc(Br)c2)cc1	Mcl1-Noxa inh 58
COC(=O)c1ccccc1NC(=O)N1CCN(Cc2ccco2)CC1	Hck Nef HTS 64.0 | Hck Nef conf inactive
COc1ccc(NC(=O)Cc2c(O)c3ccccc3[nH]c2=O)cc1	none (no result: Pf gametocyte)
CS(=O)(=O)c1ccc2nc(NC(=O)c3cccc(NS(=O)(=O)c4ccc(F)c(F)c4)c3)sc2c1	none
COc1ccc(/C=N/NC(=O)c2ccc(CN3c4cccc5cccc(c45)S3(=O)=O)cc2)cc1	none
CCCNC(=O)COC(=O)c1cc2c(=O)n3ccccc3nc2s1	Hck Nef HTS 51.2 | Hck Nef conf inactive
O=C1NCCCC1C(=O)N/N=C/c1ccccc1 (centres undefined)	none (no result: Pf gametocyte)
CCN1CCCc2cc(CN(CCN3CCOCC3)C(=S)Nc3ccc(OC)c(OC)c3)ccc21	Hck Nef HTS 52.2 | Hck Nef conf inactive

Source: PubChem BioAssay
